Reference: PubChem BioAssay (NCI)
This is part of a sample that, as a whole, favours compounds with a hit. Of some 83,000 tested, about 20% had one in any assay.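 How to read the values: 0–100, growth inhibition (40 = 60% inhibited); 0, no net growth; -100 to 0, cell death (-40 = 40% of starting cells died; -100 = all dead).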 A number with no mark means an inactive call. The source made the active and inactive calls. How the source made its calls: active means growth percent below 10; inactive means the rest.

Test system: NCI-H322M lung
Experiment: NCI-60 one-dose screen, 48 h (100 = growth as untreated, 0 = no growth, -100 = all killed)
Settings: 10 µM unless noted

Row | SMILES | growth
1 | CN(C)c1ccc(/C=C(\C#N)c2nc3ccccc3c(=O)[nH]2)cc1 | 89.7%
2 | CCn1c2ccccc2c2ccc(C(C)=O)cc21 | 126%
3 | Clc1cccc(Cc2cn3cc(-c4ccccc4)nc3s2)c1 | 63.5%
4 | COc1cc(C2NC(c3ccc(Cl)cc3)C(C)C(=NC(=O)c3cnccn3)C2C)cc(OC)c1OC (stereo not drawn) | 113%
5 | COc1ccc(C2=NN(C(=O)c3cc(OC)c(OC)c(OC)c3)C(c3ccc(C#N)cc3)C2)cc1OC (stereo not drawn) | 36.9%
6 | CCc1[nH]nc(-c2ccc(OC)cc2)c1-c1ccccc1OCCN(CC)CC | 97.7%

Test system: HOP-62 NSCLC
Experiment: as above
Settings: 10 µM unless noted

Row | SMILES | growth
7 | NC(N)=N/N=C(/c1ccccc1)c1ccc(Cl)cc1 | 85%
8 | O=C(Nc1nc(-c2ccc(Cl)cc2)cs1)c1cc(O)c(O)c(O)c1 | 38.6%
9 | CC(=O)Oc1ccc(C2OC(c3ccc4ccccc4c3OC(C)=O)=NN2C(C)=O)c(OC(C)=O)c1 (stereo not drawn) | 14.7%
10 | Fc1ccc(-c2nnc(-c3c(-c4ccc(F)cc4)nc4ncccn34)o2)cc1 | 105%
11 | COc1ccc(/C=C(\C#N)c2ccccc2)cc1 | 99.6%
12 | C=C(C)[C@H]1CC/C(C)=C/CC[C@]2(C)O[C@H]2CC/C(C=O)=C\C1O (stereo partly drawn) | 105%
13 | O=c1ccn(C2OC(CO)C(O)C2F)c(=O)[nH]1 (stereo not drawn) | 103%
14 | COc1cccc(-c2nnc(N)o2)c1 | 102%
15 | O=c1cc(-c2cccnc2)oc2c1ccc1ccccc12 | 88.6%
16 | COc1ccc(-c2cn(-c3ccccc3)c(-c3ccccc3)n2)cc1OC | 102%
17 | COc1cc(Oc2cc(-c3cccnc3)ccc2NC(=O)Nc2ccc(F)cc2F)cc(OC)c1OC | 96.4%
18 | ClC1=C(Cl)C(Cl)=C(Cl)C1=C/C=C/c1ccccc1 | -68.2% (active)
19 | CNc1ccc(CSc2ccc(Cl)cc2)cc1 | 87.4%
20 | C/C(=C\CCc1ccoc1)CC/C=C(\C)CCCN1CCC(CO)CC1 | 83%
21 | Oc1ccc(Cc2ccc(O)c(C3CC(c4ccc(Cl)cc4)=NN3)c2)cc1C1CC(c2ccc(Cl)cc2)=NN1 (stereo not drawn) | 31.6%
22 | CSc1nc2c(c(=O)n1C)C(c1ccccc1)C1=C(N2)/C(=C/c2ccccc2)CCC1 (stereo not drawn) | 94.3%
23 | CCCc1nn(C)c2c(=O)[nH]c(-c3cc(S(=O)(=O)N4CCN(C)CC4)ccc3OCC)nc12 | 104%
24 | O=C(/C(=N/O)S(=O)(=O)c1ccccc1)c1cccs1 | 94.4%
25 | Cc1ccccc1-c1cc(Cc2ccccc2O)c(=O)[nH]n1 | 108%

Row | SMILES | growth
26 | O=C(CSc1nc2c(n1Nc1ccccc1)-c1ccccc1SC2)Nc1nc(-c2ccc(Cl)cc2)cs1 | 62.3%
27 | CCOc1cc(C(C)(C)C)ccc1C1=N[C@H](c2ccc(Cl)cc2)[C@H](c2ccc(Cl)cc2)N1C(=O)N1CCN(CC#Cc2cccc3c2CN([C@@H]2CCC(=O)NC2=O)C3=O)CC1 | 40.7%
28 | Nc1ccc(S(=O)(=O)Nc2ncccn2)cc1 | 108%
29 | CC(=O)n1c2ccccc2c2ccccc21 | 93.8%
30 | O=C1C(Cl)=C(N=Nc2c(Cl)c(O)c3ccccc3c2O)C(=O)c2ccccc21 | 52.1%
31 | NC(N)=NN=c1c(=O)c2ccccc2c1=O | 32.3%
32 | O=C(Nc1ccccc1Cl)c1cnc2ccc(C3CCNCC3)cn12 | 58.3%
33 | CC12CCC3C(CCC4CC(=O)/C(=C\O)CC43C)C1CCC(=O)O2 (stereo not drawn) | 90.9%
34 | Oc1[nH]c2ccc(Cl)cc2c1/C=c1/ccc2c(c1)N=C(c1ccc(C(F)(F)F)cc1)N=2 | 71.5%
35 | O=C(c1ccccc1)c1ccccc1Cl | 105%
36 | N#Cc1c(N2CCOCC2)nc2sc3cc(Cl)ccc3n2c1=N | 90.2%
37 | O=C1CCCN1C1CCN(Cc2cc3ccccc3[nH]c2=O)c2ccccc21 (stereo not drawn) | 79.5%
38 | CN(C)c1ccc(/C=C(\C#N)c2nc3ccccc3c(=O)[nH]2)cc1 | 105%
39 | CCn1c2ccccc2c2ccc(C(C)=O)cc21 | 103%
40 | Clc1cccc(Cc2cn3cc(-c4ccccc4)nc3s2)c1 | 69.7%
41 | COc1cc(C2NC(c3ccc(Cl)cc3)C(C)C(=NC(=O)c3cnccn3)C2C)cc(OC)c1OC (stereo not drawn) | 117%
42 | COc1ccc(C2=NN(C(=O)c3cc(OC)c(OC)c(OC)c3)C(c3ccc(C#N)cc3)C2)cc1OC (stereo not drawn) | 36.1%
43 | CCc1[nH]nc(-c2ccc(OC)cc2)c1-c1ccccc1OCCN(CC)CC | 84.6%
